Results published in paper PMC4336329 (PLoS ONE, 2015).
Hit rate of the full screen: of about 310,000 compounds, about 14,000 (4.5%) showed an effect of 50% or more. The effect is printed as a negative number. Only a selection was taken, and strong results are over-represented in it overall.

Target: human ether-à-go-go-related gene (hERG) potassium channel (human, UniProt Q12809)
Test: primary screen, population patch clamp on CHO cells stably expressing hERG; higher = less effect of the substance
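Further: peak tail current of the secondary pulse compared with the same well before compound.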

Chain of human ether-à-go-go-related gene (hERG) potassium channel (Q12809 whole entry, looked up): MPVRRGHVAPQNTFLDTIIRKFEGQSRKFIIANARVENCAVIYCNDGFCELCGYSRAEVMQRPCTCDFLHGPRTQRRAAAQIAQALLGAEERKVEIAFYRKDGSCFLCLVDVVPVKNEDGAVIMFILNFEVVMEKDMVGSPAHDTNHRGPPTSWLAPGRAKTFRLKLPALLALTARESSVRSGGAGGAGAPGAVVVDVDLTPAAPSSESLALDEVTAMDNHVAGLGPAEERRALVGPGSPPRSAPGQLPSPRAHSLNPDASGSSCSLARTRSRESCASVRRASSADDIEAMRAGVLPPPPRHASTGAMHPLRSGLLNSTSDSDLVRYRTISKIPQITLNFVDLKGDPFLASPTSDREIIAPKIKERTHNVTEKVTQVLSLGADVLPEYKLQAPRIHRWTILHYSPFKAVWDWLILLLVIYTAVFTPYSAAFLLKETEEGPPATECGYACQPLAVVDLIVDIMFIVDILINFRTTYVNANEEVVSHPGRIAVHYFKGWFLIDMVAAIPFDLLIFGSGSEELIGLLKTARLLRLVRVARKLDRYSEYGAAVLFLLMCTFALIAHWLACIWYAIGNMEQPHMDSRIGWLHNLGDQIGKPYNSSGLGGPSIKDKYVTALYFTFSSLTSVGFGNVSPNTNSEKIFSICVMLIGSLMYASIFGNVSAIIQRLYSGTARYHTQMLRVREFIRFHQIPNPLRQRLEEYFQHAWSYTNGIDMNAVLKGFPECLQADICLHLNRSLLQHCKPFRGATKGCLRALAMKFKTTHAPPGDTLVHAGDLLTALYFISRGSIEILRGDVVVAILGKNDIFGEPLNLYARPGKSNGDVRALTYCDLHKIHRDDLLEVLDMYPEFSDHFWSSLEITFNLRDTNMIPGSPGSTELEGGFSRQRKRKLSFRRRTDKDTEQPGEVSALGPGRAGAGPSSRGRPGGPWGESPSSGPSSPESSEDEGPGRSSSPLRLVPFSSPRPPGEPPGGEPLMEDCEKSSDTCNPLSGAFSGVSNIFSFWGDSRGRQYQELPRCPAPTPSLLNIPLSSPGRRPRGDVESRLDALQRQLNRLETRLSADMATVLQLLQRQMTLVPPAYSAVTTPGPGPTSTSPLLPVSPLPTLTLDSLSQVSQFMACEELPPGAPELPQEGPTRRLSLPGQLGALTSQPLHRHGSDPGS

SMILES	hERG current change (%, negative = inhibition) at 10uM [%]
O=C(CO/N=C/c1ccc(OC(F)F)cc1)NCc1ccc(F)cc1	-79.2
COc1ccc(CCN=C(N)NS(=O)(=O)c2ccc(C)cc2)cc1OC	6.05
COc1ccccc1CC(=O)Nc1c[nH]c(=O)[nH]c1=O	38.8
CC(C)C1CC(c2csc(N)n2)CCO1 (centres unmarked)	18.8
O=C(NCC1CCN(C(=O)c2cccc([N+](=O)[O-])c2)CC1)c1cccc([N+](=O)[O-])c1	-53.5
CCOc1ccc(NC(=S)N2CCCN(Cc3cc(C)ccc3C)C2)cc1	-57.8
CC(C)(C)CN1CCN(Cc2c[nH]c3ccccc23)CC1CCO (centres unmarked)	15.5
O=C(CSc1nn(-c2ccc(Cl)cc2)c(=S)s1)N1CCN(C(=O)c2ccco2)CC1	-70.5
CCNC(=O)CSc1nnc(-c2cc(-c3ccc(Cl)cc3)nc3ccccc23)o1	-82.3
CCN(CC(=O)NCc1ccc(Cl)cc1)C(=O)CSc1ccccc1	-65.6
CCC(=O)c1ccc(OCC(=O)N2CCc3cc(OC)c(OC)cc3C2)cc1	-33.2
COc1ccc(-c2cc(C(=O)N(C)Cc3cccc(OC)c3OC)c3ccccc3n2)cc1OC	-28.8
COCCn1c(Cc2ccccc2)nnc1SCC(=O)Nc1ccccc1	5.83
O=C(Cn1nc(Cc2ccncc2)c2ccccc2c1=O)N1CCc2ccccc2C1	-44.4
Cc1cc(Cn2nnnc2-c2ccncc2)cc(C)c1O	6.54
O=C(Nc1ccccc1-c1nc2ccccc2s1)C1=COCCO1	0.377
Cc1nn(C2CCS(=O)(=O)C2)c(Cl)c1/C=C/C(=O)OCC(=O)N(C)C (centres unmarked)	11.3
CCOC(=O)c1ccc(NC(=S)N(CCCN2CCCCCC2)Cc2ccco2)cc1	-73.7
O=C(NC1CCCCC1)C(c1cccs1)N(CCCN1CCOCC1)C(=O)c1ccc(-c2ccccc2)[nH]1 (centres unmarked)	-66.5
Cc1onc(C(=O)NCc2cccs2)c1[N+](=O)[O-]	9.7
O=C(NCc1ccc(C(F)(F)F)cc1)C1CC(c2ccccc2[N+](=O)[O-])=NO1 (centres unmarked)	-46.1
CCOc1ncccc1C(=O)Nc1cccc(S(=O)(=O)NC2=NCCC2)c1	-6.34
Cc1cc2nccc(-c3ccccn3)n2n1	28.3

SMILES	hERG current change (%, negative = inhibition) at 10uM [%]
CCN1CCN(CCNC(=O)c2ccc(CS(=O)(=O)c3ccccc3C)o2)CC1	-1.23
COc1ccc(-c2nn(-c3ccccc3)cc2/C=N/NC(=O)c2ccc(Br)o2)cc1	-0.138
Cc1ccc(NC(=O)C2CSC3(C)CCC(=O)N23)cc1S(=O)(=O)N1CCOCC1 (centres unmarked)	2.81
CCCNC(=O)COc1coc(CN2CCN(C(=O)c3ccco3)CC2)cc1=O	3.56
C=C1CCN([C@@H](CC(C)C)C(=O)N2CCOCC2)S(=O)(=O)c2ccccc21	13.3
Cc1ccc(Nc2ncc3c(n2)CC(C)CC3=O)c(C)c1 (centres unmarked)	0.876
N#Cc1ccc(OCC(=O)Nc2ccncc2)cc1	18.1
CCCCCCc1cc2cc(C(N)=O)c(=N)oc2cc1O	-59.8
Cc1ccc(-c2cnn(-c3cccc(C(F)(F)F)c3)c2N)cc1	-3.62
O=C(O)c1cc(NC(=O)c2cccc(F)c2)cc(NC(=O)c2cccc(F)c2)c1	15.4
CC(=O)c1cccc(OCc2cc(C(=O)NCCC3=CCCCC3)no2)c1	7.85
Cc1cccc(-n2c(SCC(=O)Nc3nonc3C)nnc2-c2ccoc2C)c1	-78.9
O=S(=O)(/N=C(/Nc1ccccc1)C(F)(F)F)c1ccccc1	-20.7
CCCCc1ccc(S(N)(=O)=O)cc1	15.7
O=C(Nc1ccc(S(=O)(=O)Nc2ncccn2)cc1)C1COc2ccccc2O1 (centres unmarked)	11.1
COc1ccc(/C=C/C(=O)N2CCC(c3ccccc3)C2)cc1 (centres unmarked)	-47.4
Cc1ccccc1C(=O)Nc1ccc2c(c1)OCCO2	6.96
Cc1cccc(Cl)c1NC(=O)N1CCN(c2ccnc3cc(Cl)ccc23)CC1	-16.8
COCCCN(C(=O)c1ccccc1F)c1nc(-c2ccc(OC)cc2)cs1	8.7
O=C(O)CSc1ccnc2cc(Cl)ccc12	16.2
Br.N#Cc1ccc(CSC2=NCCN2)cc1	-4.5
CCOc1ccc2nc(NC(=O)c3cnccn3)sc2c1	2.76
Cc1c(Cl)cccc1NC(=O)CN1CCC(C(O)(c2ccccc2)c2ccccc2)CC1	-12.3

SMILES	hERG current change (%, negative = inhibition) at 10uM [%]
CCOC(=O)C1(CC2CC2)CCN(Cc2cc(Cl)c(O)c(OC)c2)CC1	-57.1
CCc1ccc(NC(=O)c2ccc(C3SCC(=O)N3CCc3ccccc3)cc2)cc1 (centres unmarked)	6.22
CCOc1ccc(N=Cc2c(O)n(-c3ccc(C)c(C)c3)c(=O)[nH]c2=O)cc1	-1.8
COc1cc(O)c(C(CCN2CCCC(C)C2)c2cc(OC)c(OC)c(OC)c2)c(OC)c1 (centres unmarked)	5.07
O=C(O)CSc1nc(-c2ccccc2)nc2c1CCCC2	12.8
Br.Cc1ccc(Nc2nc(-c3c(C)nc4ccccn34)cs2)cc1	-62.7
COc1ccc(CNc2ncc(-c3cccc([N+](=O)[O-])c3)n2C)c(OC)c1OC.O=C(O)C(=O)O	-47.5
CCOC(=O)C1=C(CN2CCN(C(=O)c3ccco3)CC2)NC(=O)NC1c1ccc(F)cc1 (centres unmarked)	-62.9
CC[N+](C)(CC)CCCCOc1ccc2c(c1)C(=O)c1cc(OCCCC[N+](C)(CC)CC)ccc1-2.[I-]	12.9
CC1Cc2ccccc2N1S(=O)(=O)c1cccc(C(=O)Nc2cccnc2)c1 (centres unmarked)	-60.2
CC(C)(C)c1ccc(C(=O)N2CCC(C(=O)NC3CCCCCC3)CC2)cc1	-40
CCOC(=O)CON1C(=O)c2ccccc2C1=O	-5.5
O=C(c1noc2c1CCCC2)N1CCCCC1	-0.65
COC(=O)c1cccc(NS(C)(=O)=O)c1	12.9
Cc1nn(-c2ccccc2)cc1/C=N/O	0.476
COc1cc(C(=O)NCc2ccc(S(N)(=O)=O)cc2)ccc1OCC(=O)Nc1cccc(C(F)(F)F)c1	15.5
Cc1ccc(C2(C(F)(F)F)NC(=O)N3CCCN=C3S2)cc1 (centres unmarked)	16.5
Cc1cc(C[n+]2ncsc2N)c2ncccc2c1.[Br-]	-33.8
Cc1c2cnn(CC(=O)NCCCN3CC(C)CC(C)C3)c(=O)c2c(C)n1Cc1ccc(Cl)cc1 (centres unmarked)	-52.6
Cc1ccc(C(=O)N/C(=C/c2cccs2)C(=O)NCc2ccco2)cc1	-15.8
COc1ccc(S(=O)(=O)N2CCC3(CC2)CC(=O)c2ccccc2O3)cc1	-24.8
CCN1CCCC(OC(=O)c2cc(-c3ccc(C)cc3)nc3ccccc23)C1.Cl (centres unmarked)	-8.97
Cc1cc(Br)cn2ccnc12	-6.51

SMILES	hERG current change (%, negative = inhibition) at 10uM [%]
CCOC(=O)C1(CC2CCCCO2)CCN(C(=O)Nc2ccccc2)CC1 (centres unmarked)	12
OCc1cn(-c2ccccc2)nc1-c1ccc2c(c1)OCCO2	5.83
COc1ccc(C(=O)c2oc3ccc(OC)cc3c2NC(C)=O)cc1	27.6
COc1ccc(-c2cc(C(=O)NCC3CCCO3)c3ccccc3n2)cc1 (centres unmarked)	-10.7
CCOc1cc(C)c(S(=O)(=O)N2CCCC2)cc1C	-14.6
Cc1cc(-n2c(SCc3ccccc3F)nc3n[nH]c(C)c3c2=N)ccc1Cl	15.8
O=c1c(C=NCc2cccnc2)c(C(F)(F)F)[nH]n1-c1nc2ccccc2s1	9.04
COC(=O)C1=CN(c2cc(C)cc(C)c2)C=C(C(=O)OC)C1c1ccc(OC)c(O)c1	10.9
Cl.OCCNCc1cc(Br)ccc1OCc1ccccc1	-55.7
O=C(Cn1nnc(N2CCCC2)n1)N/N=C/c1ccc(Cl)cc1	13.1
CCn1c(=N)n(CCO)c2ccccc21.Cl	5.84
CCOc1ccc(S(=O)(=O)NCCC(=O)OCC(=O)Nc2cc(C)on2)cc1	-44.1
COc1ccccc1CNC(=O)CCC(=O)N1CCOc2ccc(Cl)cc21	-5.43
COc1ccccc1CN1CCN(S(=O)(=O)c2ccc(C)cc2)CC1	-19
Cc1ccc(CN2CCN(Cc3cn(C)nc3-c3ccccc3)CC2CCO)o1 (centres unmarked)	1.84
COc1cccc(-c2cc(C(F)(F)F)n3nc(C(=O)N4CCCCC4c4cccnc4)cc3n2)c1 (centres unmarked)	-23.1
COCCN(CC(=O)NCc1ccccc1)C(=O)CCC(=O)Nc1ccccn1	4.54
CCS(=O)(=O)Nc1cccc(C2=NN(S(=O)(=O)CC)C(c3ccccc3)C2)c1 (centres unmarked)	1.69
CCCCCCn1c(CN2CCC(C)CC2)nc2c1c(=O)n(C)c(=O)n2C	-8.75
O=C(Nc1cc(S(=O)(=O)N2CCCCC2)ccc1Cl)C1=NN(c2ccccc2)C(=O)CC1	12.6
O=C(C1CCN(Cc2ccccc2)CC1)N1CCN(C/C=C/c2ccccc2)CC1.O=C(O)C(=O)O	-33.3
CC1(C)C(=O)Nc2ccccc2N1C(=O)COC(=O)c1ccc(Cl)c(S(=O)(=O)NCc2ccccc2)c1	-12.8
Cn1c(SCC(=O)Nc2ccc3[nH]c(=O)[nH]c3c2)nnc1-c1ccc(F)cc1	7.63
